The text below walks through data of the OligoGym collection.
Further: reference of the scale not given here.

The first experiment has as its target ULK1. In words: pooled miR-30 sensor sort-seq; sequence = guide strand. The settings on record: shRNA.
The sequence TTGTTCTTCTCGTAGAACAGGC returned a sensor-assay potency score (higher = more potent) of -0.479.
In turn, TTCTTCTCGTAGAACAGGCGCA came in with a sensor-assay potency score (higher = more potent) of -0.466.
Sequence TTTTTGTCTGTTATGTGGCGTG returned a sensor-assay potency score (higher = more potent) of -0.361.
TTGCAAAGAAAAACACACGTGT came in with a sensor-assay potency score (higher = more potent) of 0.333.
In turn, TTGCTCTGGAGGTACCGCGCGA came in with a sensor-assay potency score (higher = more potent) of -0.555.
Sequence TTCTTCTTGTTAATGCACTTGA had a sensor-assay potency score (higher = more potent) of 0.0356.
As to TTGCGGGAGAACTCGAACTTGC, the sensor-assay potency score (higher = more potent) is -0.945.
Still for that read-out and setting: then TTGAACAAAGAACTGCCTCTGC, with 1.01.
TTCAGGTACAGCACCAGCTGTT showed a sensor-assay potency score (higher = more potent) of -0.477.
For the sequence ATCAAGAGAACATTCAACCAGG, the sensor-assay potency score (higher = more potent) is -0.0767.
The sequence TTGTACAGCTCATTCAGCCTGC gave a sensor-assay potency score (higher = more potent) of 0.11.
Regarding ATGTGTATGTACAAACACCAGG, the sensor-assay potency score (higher = more potent) is -1.55.

The target of a further experiment is UMOD. Described as above. The settings on record: shRNA.
For the sequence ATCAGTGATGTTGAAGTCCTGT, the sensor-assay potency score (higher = more potent) came to 0.164.
For TTCCTCGTCAACACTGTCCCAC, the sensor-assay potency score (higher = more potent) came out at 0.0538.
On to TATACTGCACTCCTCACACGTC, for which the sensor-assay potency score (higher = more potent) was -0.701.
TTGTAGACGTAGTAGCCGCCGG showed a sensor-assay potency score (higher = more potent) of -1.04.
On the same count and under the same terms, to TTGCAGTCCTCGTCTATACTGC belongs -0.687; to TTTCATTCCTCGTCAACACTGT, 0.582.
In the case of TCGATTTGCAGTCCTCGTCTAT, the sensor-assay potency score (higher = more potent) was -0.657.
Sequence TAGTTGAGTCTCTAGTGTGTGG showed a sensor-assay potency score (higher = more potent) of -0.521.
On the same count and under the same terms, to TTGCACTTTTCATTCATGGTGT belongs 0.244; to TAGAGCACTGACCATTGGCTGT, -0.936; to TAGACTAGGTCATAGTTTCCAG, -0.219.
TTGAAGTCCTGTTTGCACTGGC: the sensor-assay potency score (higher = more potent) stood at 0.829.

The target in another experiment is UNC5A. The description is as above. Particulars: shRNA.
Regarding TTACTCTTCCACAGGGAGCTGG, the sensor-assay potency score (higher = more potent) was -0.541.
TTAAGGGACAGCTTCGGCCGGG gave a sensor-assay potency score (higher = more potent) of -0.139.
TTGAAGTTGATGCTGAAGCTCT came in with a sensor-assay potency score (higher = more potent) of -0.155.
Consider TTGATGCTGAAGCTCTGCCCGT, for which the sensor-assay potency score (higher = more potent) is -1.2.
As for TTGGTGAGCTGGAACTTGGGGC, the sensor-assay potency score (higher = more potent) is -0.337.
Still for that read-out and setting: then TAGACGATGACAGCAGCGGAGG, with -1.55; and TTGAAGAAGATCTGCGTGGCGG, with -0.341.
TCTCATAGATCTTCCCTCGGGG displayed a sensor-assay potency score (higher = more potent) of -0.279.
TTGCACTTGAAGAAGATCTGCG: the sensor-assay potency score (higher = more potent) came out at 0.732.
The sequence TAGGCCTTCTGACTCTTGGTGG showed a sensor-assay potency score (higher = more potent) of -0.43.
Consider TAGATCTCATAGATCTTCCCTC, for which the sensor-assay potency score (higher = more potent) is -0.268.
As for TTGAGGATCATGGCTGTGGGGC, the sensor-assay potency score (higher = more potent) was -1.23.
